The nature of assay [1]: A CellTox Green Cytotoxicity Assay to monitor cytotoxicity in HEK293 cells - 32 hour (AID 1224881). Further: nearly all actives have a fitted effect of over 40% in size. Further: potency means the concentration at half of the fitted maximal effect. The method, boiled down: (§1)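 HEK293 cells, 600/well, were preincubated 5 hours and then exposed to compounds at 37 C for up to 40 hours. A cell-impermeant cyanine dye staining dead-cell DNA was read by fluorescence at 0, 8, 16, 24, 32 and 40 h time points.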
Assay [2] in a line: A CellTox Green Cytotoxicity Assay to monitor cytotoxicity in HepG2 cells - 0 hour (AID 1224882). Further: nearly all actives have a fitted effect of over 35% in size. The method, boiled down:
(§2)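 HepG2 cells, 600/well, preincubated 5 h with CellTox Green dye, then exposed to Tox21 compounds in DMSO at 37 C for up to 40 h. Dead-cell DNA fluorescence read at the indicated time point.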

Assay [3] can be described thus: A CellTox Green Cytotoxicity Assay to monitor cytotoxicity in HepG2 cells - 32 hour (AID 1224883). Further: nearly all actives have a fitted effect of over 50% in size. Further: potency means the concentration at half of the fitted maximal effect. The method, boiled down: as §2
A short description of assay [4]: A CellTox Green Cytotoxicity Assay to monitor cytotoxicity in HEK293 cells - 8 hour (AID 1224884). Further: nearly all actives have a fitted effect of over 35% in size. The method, boiled down:
as §1

The nature of assay [5]: qHTS RealTime-Glo MT Cell Viability Assay in HepG2 cells - 16 hour (AID 1224885). Further: nearly all actives have a fitted effect of over 50% in size. Further: potency means the concentration at half of the fitted maximal effect. The method, boiled down: (§3)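 Cell number in HepG2 cultures estimated from NanoLuc luminescence generated by metabolic reduction of a prosubstrate by living cells. The homogeneous, nonlytic format allowed repeated reads at 0, 8, 16, 24, 32 and 40 h of compound exposure.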
Assay [6] in a line: qHTS RealTime-Glo MT Cell Viability Assay in HEK293 cells - 24 hour (AID 1224886). Further: nearly all actives have a fitted effect of over 50% in size. Further: potency means the concentration at half of the fitted maximal effect. The method, boiled down: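 Homogeneous bioluminescent viability format in HEK293 cells (600 cells/well). Following 5 h at 37 C/5% CO2, 23 nL compound was pintooled; the signal was measured repeatedly during 40 h incubation.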
Assay [7] in a line: qHTS RealTime-Glo MT Cell Viability Assay in HEK293 cells - 8 hour (AID 1224887). Further: nearly all actives have a fitted effect of over 50% in size. Further: potency means the concentration at half of the fitted maximal effect. The method, boiled down:
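600 cells/well were plated with the nonlytic NanoLuc/prosubstrate reagent, pre-incubated 5 h, then given 23 nL of compound in DMSO. Incubation at 37 C for 40 h, with luminescence from viable-cell-reduced substrate read repeatedly from 0 h.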
In general terms: Quantitative high-throughput screening tests each substance at several concentrations.

The nature of assay [8]: A CellTox Green Cytotoxicity Assay to monitor cytotoxicity in HEK293 cells - 16 hour (AID 1224888). Further: nearly all actives have a fitted effect of over 35% in size. The method, boiled down: as §1
Assay [9] is described as follows: qHTS RealTime-Glo MT Cell Viability Assay in HepG2 cells - 0 hour (AID 1224889). Further: nearly all actives have a fitted effect of over 50% in size. The method, boiled down: as §3
A short description of assay [10]: A CellTox Green Cytotoxicity Assay to monitor cytotoxicity in HepG2 cells - 8 hour (AID 1224890). Further: nearly all actives have a fitted effect of over 45% in size. The method, boiled down: as §2

Values without a mark were called inactive. Records with an inconclusive call do not appear. Activity calls are given as the source filed them. The call rests on the fitted dose curve; in most records, active means well fitted curve in the direction sought with a large enough effect in the repeat runs; inconclusive means weak or mixed curves; inactive means no such curve, though single readings can be large; an effect the other way counts as inactive or inconclusive.

In the case of `CC(=O)Oc1ccc(C(=C2CCCCC2)c2ccc(OC(C)=O)cc2)cc1`, the Potency entry in assay [1], in assay [2], in assay [3], in [4], in [5] and in assay [6] was “inactive” in each case. Also, the Potency result in assay [7], in assay [8], in assay [9] and in [10] was “inactive” throughout.

On to `C=CCNc1nc(NCC=C)nc(N2CCN(C(c3ccc(F)cc3)c3ccc(F)cc3)CC2)n1`, for which the Potency result in [1], in [2], in assay [3], in [4], in [5] and in assay [6] was “inactive” throughout. Besides, the Potency result in [7], in assay [8], in [9] and in assay [10] was “inactive” throughout.

Consider `CC(C)C(=O)O`, for which the Potency result in assay [1], in assay [2], in assay [3], in [4], in assay [5] and in assay [6] was “inactive” in each case. Also, the Potency result in assay [7], in assay [8] and in assay [10] was “inactive” throughout.

Regarding `CCCCN(CCCC)C(=S)SSC(=S)N(CCCC)CCCC`, the Potency result in assay [1], in [2], in assay [3], in assay [4], in assay [5] and in assay [8] was “inactive” throughout. The Potency entry in [9] and in [10] was “inactive” in each case. Further, the results for the Potency in assay [6] and in assay [7] were 48.5 µM (active) and 34.3 µM (active), respectively.

Take `CC[C@H](NC(=O)c1cc(F)ccc1NS(=O)(=O)c1cccc2cccnc12)c1ccccc1`: the Potency result in assay [1], in assay [2], in assay [3], in assay [4], in assay [6] and in [7] was “inactive” in each case. Besides, the Potency entry in assay [8] and in assay [10] was “inactive” in each case. Also, the Potency in [5] is 46.3 µM (active).

As for `CC(=O)OCC(=O)[C@@]12OC(C)(C)O[C@@H]1C[C@H]1[C@@H]3C[C@H](F)C4=CC(=O)C=C[C@]4(C)[C@@]3(F)[C@@H](O)C[C@@]12C`, in assay [1], the Potency was 26.8 µM (active). Moreover, the Potency entry in [2], in assay [3], in assay [4], in assay [5], in [6] and in assay [7] was “inactive” in each case. In addition, the Potency entry in assay [8] and in assay [10] was “inactive” each time.

`CC(N)CN` (centres undefined): the Potency entry in assay [1], in assay [2], in assay [3], in assay [4], in assay [5] and in assay [6] was “inactive” throughout. The Potency result in assay [7], in assay [8], in [9] and in [10] was “inactive” in each case.

With `OC(CCCN1CCCCC1)(c1ccccc1)c1ccccc1`, the Potency result in assay [1], in [2], in assay [3], in assay [4], in [5] and in assay [6] was “inactive” throughout. Moreover, the Potency result in assay [7] and in assay [9] was “inactive” in each case.

With `CC1(C)O[C@@H]2C[C@H]3[C@@H]4CCC5=CC(=O)C=C[C@]5(C)[C@H]4[C@@H](O)C[C@]3(C)[C@]2(C(=O)CO)O1`, the Potency entry in assay [1], in [2], in assay [3], in assay [4], in assay [5] and in assay [6] was “inactive” throughout. Further, the Potency entry in [7], in assay [8] and in assay [10] was “inactive” in each case.

For the molecule `COC(=O)[C@@H]1CC2=CC(=O)CC[C@]2(C)[C@@]23O[C@@H]2C[C@@]2(C)[C@@H](CC[C@@]24CCC(=O)O4)[C@H]13`, the Potency entry in [1], in assay [2], in assay [3], in [4], in assay [5] and in assay [6] was “inactive” each time. Moreover, the Potency entry in assay [7], in assay [8], in [9] and in assay [10] was “inactive” in each case.

Consider `Cc1cc(C(=C2C=CC(=Nc3ccc(S(=O)(=O)O)cc3S(=O)(=O)O)C=C2)c2ccc(Nc3ccc(S(=O)(=O)O)cc3)cc2)ccc1N`, for which the Potency result in assay [1], in [2], in assay [3], in assay [4], in [5] and in assay [6] was “inactive” throughout. In addition, the Potency result in assay [7], in assay [8] and in [10] was “inactive” in each case.

For the molecule `C=C(C)C(=O)OCCOC(=O)CC(C)=O`, the Potency entry in assay [1], in assay [2], in [3], in assay [4], in assay [5] and in assay [6] was “inactive” in each case. Also, the Potency result in [7] and in assay [9] was “inactive” throughout.

On to `CCCCCCOC(=O)C(C)C`, for which the Potency entry in [1], in assay [2], in assay [3], in assay [4], in assay [5] and in assay [6] was “inactive” each time. Moreover, the Potency result in assay [7], in [8], in assay [9] and in [10] was “inactive” each time.

In the case of `CCCCCCCC/C=C\CCCCCCCC(=O)OC`, the Potency entry in assay [1], in assay [2], in [3], in assay [4], in assay [5] and in [6] was “inactive” throughout. Also, the Potency entry in assay [7], in assay [8], in assay [9] and in assay [10] was “inactive” throughout.

For the molecule `O=S1OCCO1`, the Potency result in [1], in assay [2], in assay [3], in assay [4], in [5] and in assay [6] was “inactive” throughout. Besides, the Potency result in assay [7], in assay [8], in assay [9] and in [10] was “inactive” each time.

In the case of `CCCOCCOCCO`, the Potency entry in assay [1], in [2], in assay [3], in assay [4], in [5] and in [6] was “inactive” each time. Also, the Potency result in assay [7], in assay [8], in [9] and in [10] was “inactive” each time.

Turning to `Cc1cc2nc3ccc(=[N+](C)C)cc-3sc2cc1N`, the Potency entry in [1], in [2], in assay [3], in assay [4], in assay [8] and in assay [10] was “inactive” in each case. Further, the figures for the Potency in [5], in assay [6] and in assay [7] were 9.52 µM (active), 2.68 µM (active) and 1.9 µM (active), respectively.

Regarding `O=C(O)c1ccc(CO)o1`, the Potency result in [1], in assay [2], in assay [3], in [4], in [5] and in assay [6] was “inactive” throughout. Besides, the Potency entry in assay [7], in assay [8], in assay [9] and in [10] was “inactive” in each case.

As to `COC(=O)c1cc(S(N)(=O)=O)ccc1OC`, the Potency result in assay [1], in assay [2], in assay [3], in assay [4], in assay [5] and in [6] was “inactive” each time. In addition, the Potency entry in assay [7], in assay [8], in assay [9] and in assay [10] was “inactive” throughout.

Take `COC(OC)(C(=O)c1ccccc1)c1ccccc1`: the Potency entry in [1], in assay [2], in assay [3], in [4], in assay [5] and in assay [6] was “inactive” each time. Besides, the Potency entry in [7], in [8], in [9] and in assay [10] was “inactive” throughout.

For `CCCCCCCCSCCO`, the Potency result in assay [1], in assay [2], in [4], in assay [5], in [6] and in [7] was “inactive” throughout. Moreover, the Potency result in [8], in [9] and in [10] was “inactive” in each case. Further, in [3], the Potency is 43.6 µM (active).

As for `CCN(Cc1cccc(S(=O)(=O)O)c1)c1ccc(C(=C2C=CC(=[N+](CC)Cc3cccc(S(=O)(=O)[O-])c3)C=C2)c2ccccc2)cc1`, the Potency entry in assay [1], in [2], in [3], in assay [4], in assay [5] and in assay [6] was “inactive” in each case. Moreover, the Potency result in assay [7], in assay [8] and in assay [10] was “inactive” in each case.

These data come from PubChem BioAssay (Tox21).
